Test [1] deals with Dual specificity protein kinase CLK3 (Homo sapiens) (UniProt P49761). Conditions: at 1 µM.
The target of test [2] is Dual specificity tyrosine-phosphorylation-regulated kinase 1A (Homo sapiens) (UniProt Q13627). The note with it: at 0.1 µM.
For test [3] the target is unchanged. The note with it: at 1 µM.
Test [4] has as its target Dual specificity tyrosine-phosphorylation-regulated kinase 1B (Homo sapiens) (UniProt Q9Y463). Conditions: at 0.1 µM.
For test [5] the target is unchanged. The note with it: at 1 µM.
In test [6] the target is T1, Dual specificity tyrosine-phosphorylation-regulated kinase 2 (Homo sapiens) (UniProt Q92630).
T1 sequence (whole entry): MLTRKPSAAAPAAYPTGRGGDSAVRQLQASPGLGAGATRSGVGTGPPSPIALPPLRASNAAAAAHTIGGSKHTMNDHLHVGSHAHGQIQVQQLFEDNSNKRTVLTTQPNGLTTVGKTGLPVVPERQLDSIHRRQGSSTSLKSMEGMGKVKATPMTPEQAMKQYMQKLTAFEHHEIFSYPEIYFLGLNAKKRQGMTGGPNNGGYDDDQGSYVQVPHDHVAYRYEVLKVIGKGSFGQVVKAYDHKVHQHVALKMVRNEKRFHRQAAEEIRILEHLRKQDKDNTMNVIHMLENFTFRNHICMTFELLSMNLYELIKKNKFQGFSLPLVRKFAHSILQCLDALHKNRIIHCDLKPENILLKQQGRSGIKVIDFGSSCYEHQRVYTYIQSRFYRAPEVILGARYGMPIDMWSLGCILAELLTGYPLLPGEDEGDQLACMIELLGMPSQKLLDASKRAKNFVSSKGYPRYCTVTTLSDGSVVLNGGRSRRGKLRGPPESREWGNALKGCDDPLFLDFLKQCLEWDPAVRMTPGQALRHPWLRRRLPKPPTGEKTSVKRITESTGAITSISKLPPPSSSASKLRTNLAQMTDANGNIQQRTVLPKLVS
Conditions: at 0.1 µM.

The target in test [7] is T1, Dual specificity tyrosine-phosphorylation-regulated kinase 2 (Homo sapiens). The note with it: at 1 µM.
Test [8] concerns the target Glycogen synthase kinase-3 alpha (Homo sapiens) (UniProt P49840). The note with it: at 0.1 µM.
Test [9] shares this target. Conditions: at 1 µM.
The target of test [10] is Glycogen synthase kinase-3 beta (Homo sapiens) (UniProt P49841). The note with it: at 0.1 µM.
For test [11] the target is unchanged. Conditions: at 1 µM.
The target of test [12] is Homeodomain-interacting protein kinase 1 (Homo sapiens) (UniProt Q86Z02). Conditions: at 0.1 µM.
The target is the same in test [13]. The note with it: at 1 µM.
For test [14], the target named is T2, Homeodomain-interacting protein kinase 4 (Homo sapiens) (UniProt Q8NE63).
T2 sequence (whole entry): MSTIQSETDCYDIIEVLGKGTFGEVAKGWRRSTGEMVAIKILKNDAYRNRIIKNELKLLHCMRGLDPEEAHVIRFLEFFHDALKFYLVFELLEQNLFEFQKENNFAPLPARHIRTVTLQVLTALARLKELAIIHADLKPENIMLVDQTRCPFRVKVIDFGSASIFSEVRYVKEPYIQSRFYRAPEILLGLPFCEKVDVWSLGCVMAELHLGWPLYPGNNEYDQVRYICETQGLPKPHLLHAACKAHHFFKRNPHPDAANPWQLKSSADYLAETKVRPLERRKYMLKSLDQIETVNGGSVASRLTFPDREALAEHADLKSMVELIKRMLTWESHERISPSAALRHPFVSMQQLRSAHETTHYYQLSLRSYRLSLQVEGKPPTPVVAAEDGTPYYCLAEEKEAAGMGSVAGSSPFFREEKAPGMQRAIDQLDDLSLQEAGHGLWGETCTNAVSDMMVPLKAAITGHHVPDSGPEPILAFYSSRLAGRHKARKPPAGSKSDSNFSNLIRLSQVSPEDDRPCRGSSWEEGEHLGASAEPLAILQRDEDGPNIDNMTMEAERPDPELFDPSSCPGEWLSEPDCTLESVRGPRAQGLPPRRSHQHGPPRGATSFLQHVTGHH
Conditions: at 0.1 µM.

In test [15] the target is T2, Homeodomain-interacting protein kinase 4 (Homo sapiens). The note with it: at 1 µM.
Test [16] deals with Mitogen-activated protein kinase 9 (Homo sapiens) (UniProt P45984). The note with it: at 0.1 µM.
Test [17] has the same target. Conditions: at 1 µM.
For test [18], the target named is Mitogen-activated protein kinase 1 (Homo sapiens) (UniProt P28482). The note with it: at 0.1 µM.
For test [19] the target is unchanged. Conditions: at 1 µM.
Test [20] concerns the target Mitogen-activated protein kinase 3 (Homo sapiens) (UniProt P27361). Conditions: at 0.1 µM.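 Further: each value is a mean inhibition figure.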

Sequence of Mitogen-activated protein kinase 3 (Homo sapiens) (P27361 whole entry): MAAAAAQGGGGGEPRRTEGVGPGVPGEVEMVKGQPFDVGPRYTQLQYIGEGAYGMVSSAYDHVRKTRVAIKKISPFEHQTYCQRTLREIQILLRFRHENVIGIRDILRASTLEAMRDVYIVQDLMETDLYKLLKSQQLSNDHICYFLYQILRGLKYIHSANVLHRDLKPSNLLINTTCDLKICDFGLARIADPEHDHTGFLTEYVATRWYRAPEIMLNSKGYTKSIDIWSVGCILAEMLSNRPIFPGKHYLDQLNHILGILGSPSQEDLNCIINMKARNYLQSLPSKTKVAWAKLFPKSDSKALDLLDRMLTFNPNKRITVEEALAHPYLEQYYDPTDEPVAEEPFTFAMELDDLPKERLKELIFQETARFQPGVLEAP
Sequence of Dual specificity tyrosine-phosphorylation-regulated kinase 1B (Homo sapiens) (Q9Y463 whole entry, looked up): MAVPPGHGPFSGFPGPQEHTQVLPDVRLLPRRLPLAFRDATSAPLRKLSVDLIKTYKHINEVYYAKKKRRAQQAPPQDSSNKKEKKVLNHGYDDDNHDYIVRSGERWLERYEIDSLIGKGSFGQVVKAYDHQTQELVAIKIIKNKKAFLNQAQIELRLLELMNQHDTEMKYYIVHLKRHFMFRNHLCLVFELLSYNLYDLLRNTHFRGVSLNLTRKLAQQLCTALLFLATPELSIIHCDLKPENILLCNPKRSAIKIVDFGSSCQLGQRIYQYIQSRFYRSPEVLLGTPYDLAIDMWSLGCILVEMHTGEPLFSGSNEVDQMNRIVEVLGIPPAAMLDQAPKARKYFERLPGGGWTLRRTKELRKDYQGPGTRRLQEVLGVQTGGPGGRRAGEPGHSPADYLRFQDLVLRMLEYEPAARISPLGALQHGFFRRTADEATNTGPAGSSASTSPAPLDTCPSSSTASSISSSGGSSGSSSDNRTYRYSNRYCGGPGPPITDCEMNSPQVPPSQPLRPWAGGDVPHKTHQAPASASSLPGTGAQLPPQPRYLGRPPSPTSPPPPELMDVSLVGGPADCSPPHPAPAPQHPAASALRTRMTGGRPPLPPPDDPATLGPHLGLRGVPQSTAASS
Sequence of Dual specificity protein kinase CLK3 (Homo sapiens) (P49761 whole entry, looked up): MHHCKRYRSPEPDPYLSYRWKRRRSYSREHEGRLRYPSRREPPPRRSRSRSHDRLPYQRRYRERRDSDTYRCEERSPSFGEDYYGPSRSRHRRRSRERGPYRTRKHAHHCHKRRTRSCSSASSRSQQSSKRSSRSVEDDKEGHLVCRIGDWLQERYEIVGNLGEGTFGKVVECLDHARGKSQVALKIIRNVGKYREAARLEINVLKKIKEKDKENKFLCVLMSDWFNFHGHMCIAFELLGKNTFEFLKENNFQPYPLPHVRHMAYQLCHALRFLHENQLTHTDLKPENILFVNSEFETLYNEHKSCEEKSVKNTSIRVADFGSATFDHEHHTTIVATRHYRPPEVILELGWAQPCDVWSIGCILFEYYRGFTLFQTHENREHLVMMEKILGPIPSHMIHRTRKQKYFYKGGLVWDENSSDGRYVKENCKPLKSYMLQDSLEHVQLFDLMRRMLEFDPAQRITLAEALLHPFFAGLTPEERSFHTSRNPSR
Sequence of Mitogen-activated protein kinase 9 (Homo sapiens) (P45984 whole entry, looked up): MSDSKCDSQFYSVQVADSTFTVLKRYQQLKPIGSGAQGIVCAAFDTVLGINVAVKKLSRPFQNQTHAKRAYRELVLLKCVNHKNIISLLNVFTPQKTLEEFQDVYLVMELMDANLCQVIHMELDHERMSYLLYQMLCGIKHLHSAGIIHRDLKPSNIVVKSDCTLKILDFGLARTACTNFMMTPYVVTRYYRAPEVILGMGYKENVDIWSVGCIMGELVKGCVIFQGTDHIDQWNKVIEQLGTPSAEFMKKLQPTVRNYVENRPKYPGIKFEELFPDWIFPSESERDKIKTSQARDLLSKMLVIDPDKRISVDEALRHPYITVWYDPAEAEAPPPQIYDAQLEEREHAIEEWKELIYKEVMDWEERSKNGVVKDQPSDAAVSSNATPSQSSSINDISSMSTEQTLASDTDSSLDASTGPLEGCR
Sequence of Mitogen-activated protein kinase 1 (Homo sapiens) (P28482 whole entry): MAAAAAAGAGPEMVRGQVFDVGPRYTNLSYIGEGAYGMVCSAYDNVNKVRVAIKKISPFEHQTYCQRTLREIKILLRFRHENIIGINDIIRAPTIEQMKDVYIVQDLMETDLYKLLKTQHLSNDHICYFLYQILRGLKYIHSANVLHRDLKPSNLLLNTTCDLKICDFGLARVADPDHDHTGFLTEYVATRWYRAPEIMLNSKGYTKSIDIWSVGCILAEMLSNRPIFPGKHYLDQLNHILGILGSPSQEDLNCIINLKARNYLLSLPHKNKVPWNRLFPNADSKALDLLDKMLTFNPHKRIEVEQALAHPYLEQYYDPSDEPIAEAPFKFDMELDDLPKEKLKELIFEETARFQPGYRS
Sequence of Glycogen synthase kinase-3 beta (Homo sapiens) (P49841 whole entry, looked up): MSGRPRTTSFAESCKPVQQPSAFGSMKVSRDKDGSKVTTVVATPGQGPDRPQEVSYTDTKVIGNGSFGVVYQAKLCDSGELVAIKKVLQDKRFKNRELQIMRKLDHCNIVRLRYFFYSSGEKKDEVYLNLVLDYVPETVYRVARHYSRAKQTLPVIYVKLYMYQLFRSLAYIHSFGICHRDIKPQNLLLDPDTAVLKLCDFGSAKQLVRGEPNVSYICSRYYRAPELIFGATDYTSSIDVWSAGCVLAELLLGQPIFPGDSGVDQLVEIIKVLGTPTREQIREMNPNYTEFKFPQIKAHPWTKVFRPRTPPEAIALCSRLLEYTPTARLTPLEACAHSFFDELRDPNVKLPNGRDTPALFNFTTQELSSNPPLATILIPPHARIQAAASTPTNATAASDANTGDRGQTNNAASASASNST
Sequence of Homeodomain-interacting protein kinase 1 (Homo sapiens) (Q86Z02 whole entry, looked up): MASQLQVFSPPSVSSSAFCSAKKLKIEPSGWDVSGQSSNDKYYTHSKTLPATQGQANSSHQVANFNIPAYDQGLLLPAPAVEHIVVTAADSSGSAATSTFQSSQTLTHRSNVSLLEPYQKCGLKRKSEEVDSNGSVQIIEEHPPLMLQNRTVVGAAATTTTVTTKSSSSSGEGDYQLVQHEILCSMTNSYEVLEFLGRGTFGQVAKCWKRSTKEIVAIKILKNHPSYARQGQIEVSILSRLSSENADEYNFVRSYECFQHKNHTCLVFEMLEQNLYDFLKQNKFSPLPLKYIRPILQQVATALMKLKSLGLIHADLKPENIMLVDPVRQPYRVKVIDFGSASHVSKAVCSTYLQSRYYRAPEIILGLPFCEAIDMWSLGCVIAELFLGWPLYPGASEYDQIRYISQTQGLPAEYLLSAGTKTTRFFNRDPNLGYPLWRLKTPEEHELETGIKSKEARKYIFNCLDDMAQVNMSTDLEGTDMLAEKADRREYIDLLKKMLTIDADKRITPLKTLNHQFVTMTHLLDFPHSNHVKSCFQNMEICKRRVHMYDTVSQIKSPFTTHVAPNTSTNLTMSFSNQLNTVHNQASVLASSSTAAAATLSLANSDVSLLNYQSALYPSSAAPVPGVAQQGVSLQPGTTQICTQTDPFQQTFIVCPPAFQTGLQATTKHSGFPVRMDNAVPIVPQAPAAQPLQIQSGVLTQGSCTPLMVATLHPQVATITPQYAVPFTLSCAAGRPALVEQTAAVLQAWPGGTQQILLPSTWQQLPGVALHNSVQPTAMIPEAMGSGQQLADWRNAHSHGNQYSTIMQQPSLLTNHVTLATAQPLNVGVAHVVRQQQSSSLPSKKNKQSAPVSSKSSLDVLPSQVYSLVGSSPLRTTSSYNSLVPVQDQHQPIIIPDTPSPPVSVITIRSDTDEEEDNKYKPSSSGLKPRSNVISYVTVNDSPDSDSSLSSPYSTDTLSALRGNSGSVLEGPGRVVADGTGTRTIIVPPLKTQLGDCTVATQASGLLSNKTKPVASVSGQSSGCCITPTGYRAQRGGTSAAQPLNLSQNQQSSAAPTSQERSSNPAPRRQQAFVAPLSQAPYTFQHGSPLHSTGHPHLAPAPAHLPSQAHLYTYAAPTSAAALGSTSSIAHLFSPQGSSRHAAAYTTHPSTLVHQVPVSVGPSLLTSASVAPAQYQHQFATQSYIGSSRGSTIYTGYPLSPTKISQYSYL
Sequence of Glycogen synthase kinase-3 alpha (Homo sapiens) (P49840 2-483 limits assumed): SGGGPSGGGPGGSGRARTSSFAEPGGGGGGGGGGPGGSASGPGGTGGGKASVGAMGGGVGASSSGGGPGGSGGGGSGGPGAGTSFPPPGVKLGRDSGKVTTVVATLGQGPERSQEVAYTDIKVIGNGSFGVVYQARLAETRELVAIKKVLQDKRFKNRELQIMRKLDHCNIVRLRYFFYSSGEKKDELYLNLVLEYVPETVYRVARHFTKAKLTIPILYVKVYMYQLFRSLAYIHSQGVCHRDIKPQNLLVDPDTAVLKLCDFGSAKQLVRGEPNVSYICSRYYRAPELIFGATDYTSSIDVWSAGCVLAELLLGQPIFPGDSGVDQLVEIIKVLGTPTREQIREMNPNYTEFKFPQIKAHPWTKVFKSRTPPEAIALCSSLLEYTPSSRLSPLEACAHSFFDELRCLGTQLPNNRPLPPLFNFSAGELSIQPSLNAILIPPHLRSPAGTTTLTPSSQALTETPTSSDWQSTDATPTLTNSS

`N#Cc1cccc(Nc2ncc(-c3ccccc3)o2)c1`: the inhibition in [1] was 1.97%; in test [2], 1.47%; in test [3], 5.95%; in test [4] it was -0.09%; in test [5], 3.53%; in test [6], 0.71%. For the same molecule, the inhibition in test [7] was 2.45%; in [8] it was 5.76%; in [9] it was 25.6%; in test [10] it was 2.85%; in test [11], 16.9%; in test [12] it was 3.5%. The inhibition in [13] stood at 20.2%; in [14] it was 6.92%; in test [15], 36.4%; in test [16], 1.32%; in test [17], 2.85%; in test [18] it was 1.39%. Besides, the values for the inhibition in test [19] and in [20] were 3.01% and 2.87%, respectively.
Take `c1cnn2ncc(-c3ccnc(NCCCN4CCOCC4)n3)c2c1`: the inhibition is 0.72% in test [1]; 6.3% in test [2]; 33.9% in test [3]; 6.84% in [4]; 40.3% in test [5]; 1.99% in test [6]. For the same molecule, the inhibition in test [7] was 5.39%; in [8], 2.46%; in [9] it was 13.1%; in [10], 1.44%; in test [11], 13%; in test [12], -1.15%. Besides, the inhibition in test [13] is 6.02%; in test [14], -0.89%; in [15] it was 3.35%; in test [16], 3.34%; in test [17], 5.01%; in [18], 2.95%. In addition, the inhibition in test [19] came to 4.35%; in test [20], 2.48%.
In the case of `COc1c(C(N)=O)cc(-c2ccc(Cl)cc2)cc1-c1ccc(S(N)(=O)=O)cc1`, the inhibition in [1] was 0.31%; in [2], 3.11%; in test [3], 4.97%; in test [4], -0.92%; in test [5] it was -0.01%; in test [6] it was 3.75%. Besides, the inhibition in [7] is 8.4%; in test [8] it was 1.76%; in test [9] it was 2.57%; in test [10] it was 0.69%; in test [11], 2.65%; in test [12] it was -1.29%. For the same molecule, the inhibition in test [13] was -0.59%; in [14] it was 0.4%; in test [15] it was 1.94%; in [16], 3.46%; in test [17] it was 8.22%; in [18], 5.87%. Moreover, the inhibition in test [19] was determined as 5.86%; in test [20] it was 4.58%.
As for `CC1(C)CC(n2cnc(-c3ccc(F)cc3)c2-c2ccnc(N)n2)CC(C)(C)N1`, the inhibition in test [1] came to 1.38%; in [2], 1.54%; in test [3], 5.47%; in test [4], 0.78%; in [5], 1.31%; in test [6], 0.23%. Further, the inhibition was -0.37% in [7]; 1.97% in test [8]; 5.81% in test [9]; 1.6% in [10]; 6.07% in test [11]; -1.4% in [12]. Moreover, the inhibition in [13] is -0.7%; in [14], -0.06%; in test [15] it was 1.62%; in [16] it was -1.22%; in test [17], 4.24%; in test [18] it was -0.07%. The results for the inhibition in test [19] and in test [20] were -0.08% and 0.44%, respectively.
For the molecule `N#Cc1ccc2c(-c3ccnc(NC4CC4)n3)c(-c3ccc(F)cc3)nn2c1`, the inhibition in test [1] was -0.84%; in test [2], 1.91%; in test [3], 0.14%; in test [4], -0.4%; in test [5], -2.94%; in [6] it was 0.64%. In addition, the inhibition in [7] is -0.6%; in test [8], 5.27%; in [9], 24.3%; in [10], 8.49%; in test [11], 45.1%; in test [12], -2.11%. The inhibition is 0.75% in [13]; -0.93% in test [14]; -1.01% in test [15]; 17.2% in [16]; 71.1% in [17]; 1.33% in [18]. The results for the inhibition in test [19] and in test [20] were 4.26% and 0.07%, respectively.
Consider `CC(C)c1ccc(-c2cc(-c3c[nH]nc3-c3ccccn3)ccn2)cc1`, for which the inhibition in test [1] was found to be 0.76%; in [2], 0.59%; in [3], 2.33%; in test [4] it was 0.57%; in [5], 1.3%; in [6], 0.98%. Further, the inhibition was 0.3% in test [7]; 0.61% in test [8]; 2.95% in test [9]; -0.15% in test [10]; 3.51% in [11]; -2.26% in test [12]. In addition, the inhibition in test [13] is 0.99%; in test [14], 0.13%; in test [15], 3.76%; in test [16], 0.51%; in [17], 2.5%; in test [18], -0.73%. The values for the inhibition in test [19] and in [20] were 2.22% and 0.86%, respectively.
Turning to `FC(F)(F)CNc1nccc(-c2cnn3ncccc23)n1`, the inhibition in test [1] was determined as 2.91%; in [2], 14.6%; in test [3] it was 60.1%; in [4], 16.1%; in test [5], 59%; in test [6], 2.04%. For the same molecule, the inhibition in test [7] was determined as 14.3%; in [8], 3.64%; in [9], 7.01%; in [10], 2.33%; in test [11], 6.02%; in test [12], 0.25%. The inhibition in [13] is 10.2%; in test [14], -0.95%; in [15], 3.01%; in test [16], 2.29%; in test [17], 4.42%; in test [18] it was 3.24%. In addition, the figures for the inhibition in test [19] and in [20] were 5.24% and 1.95%, respectively.

As usually defined, the inhibition is the relative decrease from the control value, in per cent.
